Screen size: about 330,000 compounds; about 930 (0.28%) were called active. The sample as a whole holds a higher share of actives than the screen did. A number with no mark means an inactive call.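 The calls were made as follows: active = inhibition of at least 40% at 20 µM, with no more than 30% in the related APOBEC3A deaminase screen; inactive = the rest.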
What follows are compounds tested against DNA dC->dU-editing enzyme APOBEC-3G (Homo sapiens) (UniProt Q9HC16) (assay: inhibition of human A3G ssDNA deamination – biochemical, fluorescence, single-stranded DNA substrate, uHTS, primary screen (AID 493012;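 also: plate controls were DMSO wells with A3G for no effect and wells lacking A3G enzyme for full effect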)). Details: recombinant A3G, ssDNA deamination FAM/TAMRA fluorescence; at 20 µM; hits give high values.
Sequence of DNA dC->dU-editing enzyme APOBEC-3G (Homo sapiens) (Q9HC16 whole entry, looked up): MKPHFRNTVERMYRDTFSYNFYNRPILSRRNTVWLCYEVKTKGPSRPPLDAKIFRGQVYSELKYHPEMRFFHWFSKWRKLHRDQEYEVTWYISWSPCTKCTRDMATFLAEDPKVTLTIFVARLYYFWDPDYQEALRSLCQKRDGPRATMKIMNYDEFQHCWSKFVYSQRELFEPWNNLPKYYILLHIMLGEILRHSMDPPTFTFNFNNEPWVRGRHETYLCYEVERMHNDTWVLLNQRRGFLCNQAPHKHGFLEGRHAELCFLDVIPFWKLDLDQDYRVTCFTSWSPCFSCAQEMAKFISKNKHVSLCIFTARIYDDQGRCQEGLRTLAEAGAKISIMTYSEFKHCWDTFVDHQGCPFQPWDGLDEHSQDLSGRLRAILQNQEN

SMILES | inhibition
Cc1cccc(-n2c(O)c(/C=N/N3CCOCC3)c(=O)[nH]c2=S)c1 | -9.2%
COC(=O)N(c1ccc(OC)cc1)P1(=S)OCCC(C)O1 (stereo not given) | 69.7% (active)
CCN1CCN(Cc2cc(OC)c3c(c2)OCO3)CC1 | -5.01%
CCCC[N+]1(C)C2CC(OC(=O)C(CO)c3ccccc3)CC1C1OC12 (stereo not given) | -0.137%
Cn1c(O)c(C=NCCN2CCNCC2)c(=O)n(C)c1=O | -1.92%

— PubChem BioAssay AID493012 (Sanford-Burnham Center for Chemical Genomics, 2011)
